Sampled rows, rich in hits. Any-hit rate of the full collection: about 0.47%.
UDG counterscr: UDG inhibition counter-screen; Potency, µM (top dose mostly 115 µM), without a hit: at the top dose activity change, negative = inhibition, most hits filed as inhibitors; FRET deamination/UDG coupled assay, UDG read, 4 h; hit rate 0.14% among 91,000; also: nearly all actives have a fitted effect of over 65% in size
AID inh: blocks human AID cytidine deaminase activity. hit rate 0.32% among 91,000. Potency, µM (titrated, usually from 115 µM), usual class: inhibitors. AID deamination FRET fluorescence, UDG-coupled, 4 h; also: nearly all actives have a fitted effect of over 25% in size
Target sequence (Q9GZX7 whole entry, looked up): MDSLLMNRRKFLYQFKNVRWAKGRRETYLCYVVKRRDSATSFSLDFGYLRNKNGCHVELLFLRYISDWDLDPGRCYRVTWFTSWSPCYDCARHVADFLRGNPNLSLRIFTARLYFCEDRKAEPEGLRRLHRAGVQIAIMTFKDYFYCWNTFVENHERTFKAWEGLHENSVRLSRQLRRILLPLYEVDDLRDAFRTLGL
* marks the source's active call; other numbers are inactive results; i = inactive; ? = inconclusive; [ ] = dose if it differs, or a comment. Calls follow the shape of the dose curve; as a rule, active = well fitted curve in the direction sought with a large enough effect; inconclusive = small, poorly fitted or top-dose-only effect, or another doubt; inactive = no such curve, though single readings can be large; an effect the other way counts as inactive or inconclusive. % is scaled to controls: 0 for no effect and ±100 for the full control effect; potency is read from the fitted curve at half-maximal effect.

SMILES | UDG counterscr | AID inh
CCOc1ccc2nc(C)cc(Nc3ccccc3OCC)c2c1 | ? | 79.4µM*
Cc1ccc(OCCCSc2nc(-c3ccc(C(C)(C)C)cc3)nc3cc(=O)[nH]n23)cc1C | ? | 44.7µM*
CSc1ccc(/C=[N+](/[O-])c2ccccc2)cc1 | -16.2% | i
Cc1ccccc1Cc1c(C)nc2nc(SCC(=O)NCCc3ccc(Cl)cc3)nn2c1C | -25.4% | ?
CCc1nn2c(=O)cc(COC(=O)c3ccc(NC(=O)C4CCCCC4)cc3)nc2s1 | 1.5% | i
COCCN(CC(=O)NC(N)=O)Cc1ccccc1 | 9.9% | i
COc1ccc(NC(=O)Nc2cn(CC(C)C)c(=O)c3ccccc23)c(OC)c1 | -18.3% | i
CC(C)Cc1nc2cccnc2n1C1CCN(S(=O)(=O)c2ccc3c(c2)CCCC3)CC1 | 79.4µM* | i
Cc1ccc2nc(-c3ccncc3)cc(C(=O)O)c2c1 | -3.6% | i
O=C(O)c1c(-c2ccccc2)oc2ccc(OCc3c(F)cccc3Cl)cc12 | -16.3% | 79.4µM*
CC(=O)N1CCc2c(sc3c2c(=O)n(Cc2ccccc2)c(=O)n3Cc2ccc(Cl)cc2)C1 | 0.9% | i
CC1(C)CC(=O)C2=C(C1)OC(N)=C(C#N)C2c1cccc(Oc2ccccc2)c1 (configuration not stated) | -3.1% | i
Cc1ccc(C2CCN(C(=O)c3cnn(-c4cccc(Cl)c4)c3C3CCN(C(=O)OC(C)(C)C)CC3)C2)cc1 (configuration not stated) | -2.1% | ?
CCc1ccc(CSc2nc(-c3ccccc3F)nc3c2Cc2c(CO)cnc(C)c2O3)cc1 | -1.8% | i
c1ccc(CCNc2nc(Nc3ccccc3)c3nccnc3n2)cc1 | -4.1% | i
Cc1ccc(NC(=O)CSc2nc3c(c(=O)[nH]2)CCC3)cc1 | -1.5% | i
Cc1cc(Nc2cccc(C(F)(F)F)c2)nc2ccc(NC(=O)Cc3ccc(Cl)cc3)cc12 | -16.8% | 35.5µM*
Cc1cccc(C)c1Nc1c(-c2ccc(Cl)s2)nc2ncccn12 | ? | 44.7µM*
Cc1nc2nc(SCC(=O)NCCc3ccc(Cl)cc3)nn2c(C)c1Cc1ccccc1Cl | -29.8% | 35.5µM*
CC(=O)N1CCc2c(sc3c2c(=O)n(Cc2ccccc2)c(=O)n3Cc2cccc(Cl)c2)C1 | ? | 31.6µM*
CCN(CC)C(=O)c1ccc2c(c1)N(Cc1c(F)cccc1Cl)C(=O)c1ccccc1S2 | -21.4% | 70.8µM*
Cn1c(=O)c2c(-c3ccc(Br)cc3)n(CCc3ccccc3)cc2n(C)c1=O | 0.0% | 39.8µM*
Cc1ccc(CSc2nnnn2-c2c(C)n(C)n(-c3ccccc3)c2=O)cc1 | 0.5% | i
OCCNc1nc(Nc2ccc(Br)cc2)nc2nccnc12 | -4.0% | ?
COC(=O)/C(=C1/Oc2c(C)cc(C)cc2S1)C(F)(F)F | 9.4% | i
SMILES | UDG counterscr | AID inh
O=C(NCCc1ccccc1Cl)c1sc2ncccc2c1-n1cccc1 | -1.4% | 35.5µM*
CCOc1ccc(CCNC(=O)c2nc(-c3cccc(F)c3)n3c2CCCCC3)cc1OCC | ? | 17.8µM*
CCOc1ccc(Nc2cc(C)nc3ccc(Cl)cc23)cc1 | -2.1% | i
N.N.N.N.N.N.N.N.N.N.N.N.N.N.O.O.[Ru+4].[Ru+5].[Ru+5] | 31.6µM* | 22.4µM*
C(=Nc1ccccc1)c1ccccc1OCc1ccccc1 | -6.4% | i
CCOC(=O)c1cc(NC(=O)CC2CCCC2)cc(C(=O)OCC)c1 | 1.5% | i
Cc1ccc(CCNC(=O)c2sc3ncccc3c2-n2cccc2)cc1 | -6.6% | i
COc1ccccc1CN1CCC(CNC(=O)c2cnn(-c3ccc(C)c(C)c3)c2C2CCN(C(=O)OC(C)(C)C)CC2)CC1 | 46.2% | ?
Cn1c(=O)c2c(-c3ccc(Cl)cc3)n(CCc3ccccc3)cc2n(C)c1=O | -17.9% | ?
CC(C)(C)C(C)(O)C#CCN1CCCC1 (configuration not stated) | -8.3% | i
CCc1cccc(C)c1Nc1c(-c2cccs2)nc2ncccn12 | 6.0% | ?
CC(C)(C)OC(=O)N1CCC(c2c(C(=O)N3CCC(c4ccccc4)C3)cnn2-c2cccc(Cl)c2)CC1 (configuration not stated) | ? | 39.8µM*
O=C(O)CCC(=O)c1cccc(Br)c1 | -6.3% | i
CC(C)Cn1c(/C=C/c2ccc(F)cc2)nc2ccccc21 | 14.4% | i
COc1ccc(S(=O)(=O)N2CCn3cccc3C2c2cccs2)cc1C (configuration not stated) | 11.1% | i
CSC1=N/C(=C\c2cccc(OCc3ccccc3)c2)C(=O)S1 | 1.9% | i
CCN1CCN(c2nc(-c3ccccc3)nc3cc(OC)c(OC)cc23)CC1 | -3.4% | i
O=C(NCC(c1cccnc1)N1CCc2ccccc21)c1ccc(Cl)cc1 (configuration not stated) | -11.5% | ?
CCOc1ccc(NC(=O)CN(c2ccc(Cl)cc2C)S(=O)(=O)c2ccccc2)cc1 | 89.1µM* | ?
CC1CCN(S(=O)(=O)c2ccc(NC(=O)C3CC(=O)N(CCc4ccc(F)cc4)C3)cc2)CC1 (configuration not stated) | 89.1µM* | i
Cc1ccc(C)c(OCCn2c(C3CC(=O)N(Cc4ccc(F)cc4)C3)nc3ccccc32)c1 (configuration not stated) | 79.4µM* | 28.2µM*
O=C(Cn1nc(C(=O)O)c2ccccc2c1=O)Nc1ccccc1Cc1ccccc1 | 4.3% | i
COc1ccc(-c2nn(-c3ccccc3)cc2C2NC(=O)NC(C)=C2C(=O)OC(C)C)cc1OC (configuration not stated) | -7.0% | ?
O=Cc1c(-c2ccc(Br)cc2)[nH]c2ccccc12 | -1.4% | i
COCCCNC(=O)c1cc2c(-c3cccc(OC)c3)nn(C)c2s1 | -25.9% | i
SMILES | UDG counterscr | AID inh
Cc1cccc(OCCCSc2nc(-c3ccc(C(C)(C)C)cc3)nc3cc(=O)[nH]n23)c1C | -20.8% | ?
CCCCN(C)CC(O)Cn1cc(/C=C/C(=O)c2ccc(OCC)cc2)c2ccccc21 (configuration not stated) | -16.8% | ?
Cc1cccc(Cn2c(-c3ccccc3)nc3ccccc32)c1 | -19.5%[57.5 µM] | ?
O=C(Cn1cnc2ccccc2c1=O)Nc1ccc(Cl)c(S(=O)(=O)N2CCOCC2)c1 | -2.8% | i
CC1CCCCN1C(=O)CSc1nc2ccccc2nc1Cc1ccccc1 (configuration not stated) | -18.5% | 50.1µM*
CCC(C)Cn1c(/C=C/c2ccccc2)nc2ccccc21 (configuration not stated) | 79.4µM* | ?
CN(CCCNC(=O)c1cc2c(Cl)nc3ccccc3c2s1)Cc1ccccc1 | -7.4% | 22.4µM*
Cc1ccc(S(=O)(=O)Nc2ccccc2SCc2cc(=O)n3cc(Cl)ccc3n2)cc1 | 10.8% | i
CC(C)(C)OC(=O)N1CCC(c2c(C(=O)N3CCC(c4ccccc4)C3)cnn2-c2ccc(Cl)cc2)CC1 (configuration not stated) | ? | 39.8µM*
COc1ccc(CNCCC(c2ccccc2)c2ccc3c(c2)OCO3)cc1 (configuration not stated) | 5.2% | 44.7µM*
O=Cc1ccc(OCc2ccccc2Cl)cc1 | -6.4% | i
O=C(O)c1cc(-c2ccco2)nc2c(Cl)cccc12 | 0.3% | i
N#Cc1nc(COc2ccc(Cl)cc2)oc1NCc1ccco1 | -0.7% | i
Cc1nc(CN2CCN(C(=O)NC(C)Cc3ccco3)CC2)cs1 (configuration not stated) | 6.3% | i

From PubChem BioAssay
